Experimental data reported in PubChem BioAssay AID1851 (National Center for Advancing Translational Sciences (NCATS), 2009).
Out of some 16,000 compounds screened, about 4,000 (25%) were called active. Another 26% or so got no clear call; they are omitted. Calls come from the whole dose curve; as a rule, active = well fitted curve in the direction sought with a large enough effect; inconclusive = small, poorly fitted or top-dose-only effect, or effect the other way; inactive = no such curve, though single readings can be large or run the other way. The list is a sample of the results.

Biological target: Cytochrome P450 2C9 (Homo sapiens) (UniProt P11712)
Sequence (P11712 whole entry, looked up): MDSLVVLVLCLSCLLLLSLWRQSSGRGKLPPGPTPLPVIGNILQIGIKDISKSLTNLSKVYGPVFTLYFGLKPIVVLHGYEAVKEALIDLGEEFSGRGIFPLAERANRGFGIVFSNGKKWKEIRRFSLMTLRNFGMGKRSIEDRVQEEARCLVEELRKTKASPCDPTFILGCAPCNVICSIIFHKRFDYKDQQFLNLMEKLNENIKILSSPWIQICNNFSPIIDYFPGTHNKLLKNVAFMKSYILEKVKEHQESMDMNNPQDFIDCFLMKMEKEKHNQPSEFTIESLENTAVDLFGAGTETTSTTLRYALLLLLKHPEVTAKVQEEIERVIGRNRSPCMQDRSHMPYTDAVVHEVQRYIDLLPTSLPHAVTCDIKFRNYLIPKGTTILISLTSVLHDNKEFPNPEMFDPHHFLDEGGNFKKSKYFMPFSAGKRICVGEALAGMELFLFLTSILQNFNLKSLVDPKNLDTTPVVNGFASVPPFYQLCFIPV
Assay: Cytochrome panel assay with activity outcomes
Details: recombinant CYP, pro-luciferin dealkylation, luminescence, p450-cyp2c9; series mostly up to 57.1 µM
% is set by controls: 0 for no effect and ±100 for the full control effect.

SMILES | AC50 | activity, negative = inhibition
COc1ccc(NC(=O)N2CC[C@@]3(CCCN(C(C)=O)C3)C2)cc1 | inactive | 
CCn1cnc2sc(C(=O)N3CCN(c4ccc(OC)cc4)CC3)c(C)c2c1=O | 7.94 µM (active) | 
CC1Cc2ccccc2N1C(=O)CSCC(=O)O (stereo unspecified) | inactive | 
COc1cccc(-c2cc(C(F)(F)F)nc(N3CCOCC3)n2)c1 | 15.8 µM (active) | 
Cc1ccccc1-c1cc(-c2ccccc2O)on1 | 8.91 µM (active) | 
O=C(O)/C=C/C(=O)Nc1ccc(F)cc1F | inactive | 
CC(C)(C)CNCCO |  | 3.65% [at 11.4 µM] (inactive)
COc1ccc(C(=O)N2CCC3(CC2)CN(C(=O)Nc2cccc(C#N)c2)C3)cc1 | inactive | 
Clc1ccc(CSCCc2ccncc2)cc1Cl | 0.0794 µM (active) | 
N[C@@](CCc1ccccc1)(C(=O)O)c1ccccc1 |  | -3.36% [at 11.4 µM] (inactive)
O=C(CCCN1CCC(O)(c2cccc(C(F)(F)F)c2)CC1)c1ccc(F)cc1 | inactive | 
CN(C)C[C@H]1CCC2=C(C1=O)C(c1ccc(Cl)c(Cl)c1)C1=C(CC[C@H](CN(C)C)C1=O)O2 |  | -1.08% [at 11.4 µM] (inactive)
COc1ccc(Oc2ncc3nc(CCc4ccccc4)c(=O)n(C)c3n2)cc1 | 10 µM (active) | 
Cc1noc(C)c1-c1nc(NC2CCNCC2)c2ccccc2n1 |  | 13% [at 2.29 µM] (inactive)
O=S(=O)(O)c1cc(N=Nc2cccc3ccccc23)c(O)c2ncccc12 |  | -11.1% [at 11.4 µM] (inactive)
COc1ccc(OC)c(NC(=O)CC(Cc2ccccc2OC)C(=O)O)c1 (stereo unspecified) | 2.24 µM (active) | 
CC(=O)Nc1ccc(S(=O)(=O)NCCc2ccc(F)cc2)cc1 | inactive | 
Cc1cc(CNC(=O)[C@H]2C[C@@H]2[C@H](NP(=O)(c2ccccc2)c2ccccc2)c2ccccc2)nn1C | inactive | 
CCOC(=O)c1sc(NC(=O)CSc2nc(C)cc(C)c2C#N)c(C#N)c1C | 1 µM (active) | 
CCC1(c2ccccc2)C(=O)NCNC1=O | inactive | 
Cc1cccc(C)c1NC(=O)c1cc2c(=O)c3ccccc3oc2nc1C(F)(F)F | inactive | 
CCOC(=O)C(CC)(CC)C(=O)/C=C/c1ccc(Br)cc1 | 5.01 µM (active) | 
COc1ccc(NC(=O)N2CCCC3(CCN(C(=O)c4cc(C(F)(F)F)cc(C(F)(F)F)c4)CC3)C2)cc1 | inactive | 
Cc1ccc(C(=O)NN2CCOCC2)cc1 | inactive | 

SMILES | AC50 | activity, negative = inhibition
CC1(C)NC(=O)N(c2ccc([N+](=O)[O-])c(C(F)(F)F)c2)C1=O | inactive | 
O=C(Cn1c(C(F)(F)F)nc2ccccc21)c1ccc(F)cc1 | 3.55 µM (active) | 
N#CCCn1c(=O)cnc2cnc(N3CCOCC3)nc21 | inactive | 
Cn1c(=O)c(-c2ccc(Cl)cc2)nc2cnc(Oc3ccccc3)nc21 | inactive | 
Cc1c(Cl)c(S(N)(=O)=O)cc(S(N)(=O)=O)c1NC(=O)c1ccc(Cl)cc1 |  | -6.54% [at 11.4 µM] (inactive)
NCC(=O)Nc1ccccc1 |  | 17% [at 11.4 µM] (inactive)
CC1CC(C)CN(CCCNC(=O)C2CCCN(c3nnc(N4CCCC4=O)s3)C2)C1 (stereo unspecified) | inactive | 
CCOC(=O)CSc1nnc(CSc2nc3sc4c(c3c(=O)[nH]2)CCCC4)n1-c1ccccc1 | 5.01 µM (active) | 
NCCC(=O)NCCc1cnc[nH]1 | inactive | 
CCC#CCOCC(=O)Nc1ccccc1 | inactive | 
Cc1c(C=NCCOCc2ccccc2)cnn1C | inactive | 
CC(C)=NO[C@@H](C)c1cn([C@@H]2COC[C@@H]2O)nn1 |  | 11.5% [at 11.4 µM] (inactive)
C#CCN(C)Cc1ccccc1 | inactive | 
CN1C(C(=O)Nc2ccccn2)=C(O)c2ccccc2S1(=O)=O | 3.98 µM (active) | 
O=C(Nc1cccc(C(=O)Nc2ccc(S(=O)(=O)O)c3cc(S(=O)(=O)O)cc(S(=O)(=O)O)c23)c1)Nc1cccc(C(=O)Nc2ccc(S(=O)(=O)O)c3cc(S(=O)(=O)O)cc(S(=O)(=O)O)c23)c1 | inactive | 
O=C(Nc1ccccc1-c1nc2ccccc2[nH]1)c1ccc(S(=O)(=O)N2CCCCC2)cc1 | 2 µM (active) | 
COc1ccc(N2CCC(CNC(=O)Nc3ccc(OC)cc3OC)C2)cc1 (stereo unspecified) | 17.8 µM (active) | 
COc1cccc([C@H](O)Cn2cc(-c3cccc(CON=C(C)C)c3)nn2)c1 |  | -2.7% [at 11.4 µM] (inactive)
NS(=O)(=O)c1ccc(NCc2nc3ccccc3[nH]2)cc1 |  | 7.25% [at 11.4 µM] (inactive)
Cc1ccc(S(=O)(=O)N[C@H]2COC(=O)[C@@H](C)COC(=O)[C@H](C)NC(=O)C/C=C\[C@H]2C)cc1 |  | 10.1% [at 11.4 µM] (inactive)
Cc1cc(C)c2c(=O)[nH]c(SCC(=O)N(C)C)nc2n1 | inactive | 
CCCCOC(=S)NC(=O)c1sc2ccccc2c1Cl | 0.282 µM (active) | 
Nc1nc2c(ncn2COC(CO)CO)c(=O)[nH]1 | inactive | 
CN(C)c1ccc(-c2cncnc2Nc2ccc(F)cc2)cc1 |  | -2.26% [at 2.29 µM] (inactive)

SMILES | AC50 | activity, negative = inhibition
COCC(=O)N1CCC2(CC1)CN(c1ccccn1)C2 | inactive | 
CC(C)(C)CC(C)(C)c1ccc(O)c(C[N+](C)(C)[O-])c1 |  | 0.733% [at 11.4 µM] (inactive)
O=C(Nc1nnc(C2CC2)s1)c1ccncc1 | 8.91 µM (active) | 
COC(=O)C/C=C\[C@@H](C)[C@@H](/C=N\OC[C@@H](O)[C@H]1O[C@H]2OC(C)(C)O[C@H]2[C@@H]1O)NS(=O)(=O)c1ccc(C)cc1 |  | 2.11% [at 11.4 µM] (inactive)
O=C(c1cccc(F)c1)N1CCC[C@@]2(CCN(c3ccncc3)C2)C1 | inactive | 
Cc1ccc(C2C(=O)N(C3CCCC3)CC(=O)N2CC2COc3ccccc3O2)cc1 (stereo unspecified) | 11.2 µM (active) | 
COc1ccc2nc(NC(=O)CSc3nnc(C)s3)sc2c1 | inactive | 
Cc1ccc2nc(Nc3nc(-c4ccccc4)cc(=O)[nH]3)nc(C)c2c1 | 2.82 µM (active) | 
O=c1c(-c2cc(F)cc(F)c2)nc2cnc(N3CCOCC3)nc2n1-c1ccccc1 | inactive | 
COc1ccc(NC(=S)N2CCN(C/C=C/c3ccccc3)CC2)cc1OC | inactive | 
CCC(C)NC(=O)C1c2cc(OC)c(OC)cc2C(=O)N(C)C1c1cccs1 (stereo unspecified) | inactive | 
O=C(O)c1ccc(C(=O)c2ccccc2)c(C(=O)O)c1 |  | 21.8% [at 11.4 µM] (inactive)
COc1ccc(COC(=O)N/N=C(\C)CC(=O)Nc2c(C)cc(C)cc2C)cc1 | 14.1 µM (active) | 
O=C(CN1CCN(Cc2ccccc2)CC1)N1CCCc2c1c(=O)oc1ccc(O)cc21 | 20 µM (active) | 
COc1ccc2[nH]cc(CCNc3ncncc3-c3ccccc3OC)c2c1 | 0.251 µM (active) | 
N#Cc1nc(COc2ccccc2Cl)oc1NCc1ccco1 | 1.78 µM (active) | 
COc1ccc(CC(=O)NCCN2CCCC2)cc1 | inactive | 
COc1ccccc1-c1nc(NCCNC(C)=O)c2ccccc2n1 |  | 3.78% [at 2.29 µM] (inactive)
CCNc1ncc2nc(C)c(=O)n(C3CC3)c2n1 | inactive | 
O=c1c(-c2ccc(F)cc2)nc2cnc(N3CCNCC3)nc2n1Cc1cccs1 | 15.8 µM (active) | 
O=C(NCCOC12CC3CC(CC(C3)C1)C2)c1cccc(Br)c1 | 14.1 µM (active) | 
Cc1nc2cccc([N+](=O)[O-])c2n1CCCN(C)C |  | -4.5% [at 11.4 µM] (inactive)
COc1ccccc1OC[C@H](O)COC(N)=O |  | 37.5% [at 25.6 µM] (inactive)
CCn1c(=O)c2c(O)cc(=O)oc2c2ccccc21 | inactive | 

SMILES | AC50 | activity, negative = inhibition
Cc1ccc(N2C(=O)C(Cl)=C(NCc3ccccc3)C2=O)c(C)c1 | 5.62 µM (active) | 
CCNc1ncc2nc(C)c(=O)n(Cc3cccc(OC)c3)c2n1 | 15.8 µM (active) | 
OCCCCNCc1ccc(OCc2ccccc2Cl)cc1 | inactive | 
CCOC(=O)C1=C(c2ccccc2)N=c2s/c(=C\c3ccco3)c(=O)n2C1c1cccs1 (stereo unspecified) | 8.91 µM (active) | 
O=C(Nc1nc2ccccc2n1CCN1CCCCC1)C1CCCCC1 | inactive | 
O=C(Cn1cnc([N+](=O)[O-])c1)NCc1ccc(F)cc1 | inactive | 
CCn1c(=O)[nH]c2ccccc21 | inactive | 
CCOC(=O)c1oc2ccccc2c1NC(=O)c1ccc2c(c1)OCO2 | inactive | 
C=CCn1c(COc2ccccc2)nnc1SCC(=O)N/N=C/c1ccc(C)cc1 | 11.2 µM (active) | 
COc1ccccc1N1CCN(CCCCNC(=O)c2ccc3ccccc3c2)CC1 | inactive | 
Cc1cccc(OCCCC(=O)Nc2ccc(N3CCCCC3)cc2)c1 | inactive | 
COC(=O)[C@@]1(Cc2ccc(F)cc2)[C@H]2c3cc(C(=O)N(C)C)n(CCCNc4ccc(C(F)(F)F)cc4Cl)c3C[C@H]2CN1C(=O)c1ccccc1 | 20 µM (active) | 
NS(=O)(=O)c1ccc(NS(=O)(=O)c2ccc(NC(=O)c3ccc(-c4ccccc4)cc3)cc2)cc1 | 0.2 µM (active) | 
CC(C)CNc1nc(N)[nH]c(=O)c1NC=O |  | -6.56% [at 11.4 µM] (inactive)
O=S(=O)(Cc1cc(Oc2ccccc2)nc(-c2ccccc2)n1)c1ccccc1 | 0.891 µM (active) | 
O=C1CCCC=C1[C@H](CCc1ccccc1)OC(=O)c1ccc(Br)cc1 | 3.16 µM (active) | 
O=C(OCc1ccc(Cl)cc1)c1ccccc1C(=O)c1ccccc1 | 4.47 µM (active) | 
COC(=O)CCSc1cc([N+](=O)[O-])cc2c1c(C1OCCS1)nn2-c1ccccc1 (stereo unspecified) | 10 µM (active) | 
C[C@@H](C(=O)O)[C@H]1C[C@]1(C)[C@H](NC(=O)OCc1ccccc1)c1ccccc1 | 15.8 µM (active) | 
CN[C@]1(C)[C@H]2CC[C@@H](C2)C1(C)C | inactive | 
C[C@H](NC[C@H](O)CP(=O)(O)CC1CCCCC1)c1ccc(Cl)c(Cl)c1 | inactive | 
Cc1ccc(S(=O)(=O)N(CCCN2CCCC2=O)Cc2cc3c(C)ccc(C)c3[nH]c2=O)cc1 | 3.16 µM (active) | 
CO[C@H]1COC(=O)[C@@H](Cc2ccccc2)NC(=O)[C@@H](C)COC(=O)CCC[C@@H]1C |  | 18.6% [at 11.4 µM] (inactive)
CCSc1nc2c(c(=O)[nH]1)C(c1ccncc1)C(C(=O)OC(C)C)=C(C)N2 (stereo unspecified) | 2.82 µM (active) | 
